WRN helicase inh-1 – qHTS for Inhibitors of WRN Helicase; Bifunctional 3'-5' exonuclease/ATP-dependent helicase WRN (Homo sapiens), Q14191; 360,000 compounds, 0.46% hits; Potency, µM (doses to about 114 µM), inactives show at the top dose activity change, negative = inhibition, hits mostly inhibitors; WRN helicase unwinding, fluorescent forked duplex, kinetic; AID 651768, 2012; note: potency is the fitted concentration of half-maximal effect; % is set by controls: 0 for no effect and ±100 for the full control effect; nearly all actives have a fitted effect of over 55% in size
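Kinetic fluorescence helicase assay: unwinding of a quenched forked DNA duplex (100 nM final) with 2 mM ATP final raises red fluorescence (525/598 nm). Compounds sat 15 min at room temperature with 20 nM WRN beforehand.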
BLM helicase inh-1 – qHTS Assay for Inhibitors of Bloom's syndrome helicase (BLM). RecQ-like DNA helicase BLM (Homo sapiens), P54132. AID 2528, 2010. Potency, µM (doses to about 56.1 µM), for the others: top-dose activity change, negative = inhibition, hits mostly inhibitors. recombinant BLM DNA unwinding, fluorescence dequenching. 350,000 compounds, 0.2% hits;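 note: potency is the fitted concentration of half-maximal effect; plate controls were vehicle for no effect and no enzyme for full effect; nearly all actives have a fitted effect of over 35% in size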
Target sequence (P54132 whole entry, looked up): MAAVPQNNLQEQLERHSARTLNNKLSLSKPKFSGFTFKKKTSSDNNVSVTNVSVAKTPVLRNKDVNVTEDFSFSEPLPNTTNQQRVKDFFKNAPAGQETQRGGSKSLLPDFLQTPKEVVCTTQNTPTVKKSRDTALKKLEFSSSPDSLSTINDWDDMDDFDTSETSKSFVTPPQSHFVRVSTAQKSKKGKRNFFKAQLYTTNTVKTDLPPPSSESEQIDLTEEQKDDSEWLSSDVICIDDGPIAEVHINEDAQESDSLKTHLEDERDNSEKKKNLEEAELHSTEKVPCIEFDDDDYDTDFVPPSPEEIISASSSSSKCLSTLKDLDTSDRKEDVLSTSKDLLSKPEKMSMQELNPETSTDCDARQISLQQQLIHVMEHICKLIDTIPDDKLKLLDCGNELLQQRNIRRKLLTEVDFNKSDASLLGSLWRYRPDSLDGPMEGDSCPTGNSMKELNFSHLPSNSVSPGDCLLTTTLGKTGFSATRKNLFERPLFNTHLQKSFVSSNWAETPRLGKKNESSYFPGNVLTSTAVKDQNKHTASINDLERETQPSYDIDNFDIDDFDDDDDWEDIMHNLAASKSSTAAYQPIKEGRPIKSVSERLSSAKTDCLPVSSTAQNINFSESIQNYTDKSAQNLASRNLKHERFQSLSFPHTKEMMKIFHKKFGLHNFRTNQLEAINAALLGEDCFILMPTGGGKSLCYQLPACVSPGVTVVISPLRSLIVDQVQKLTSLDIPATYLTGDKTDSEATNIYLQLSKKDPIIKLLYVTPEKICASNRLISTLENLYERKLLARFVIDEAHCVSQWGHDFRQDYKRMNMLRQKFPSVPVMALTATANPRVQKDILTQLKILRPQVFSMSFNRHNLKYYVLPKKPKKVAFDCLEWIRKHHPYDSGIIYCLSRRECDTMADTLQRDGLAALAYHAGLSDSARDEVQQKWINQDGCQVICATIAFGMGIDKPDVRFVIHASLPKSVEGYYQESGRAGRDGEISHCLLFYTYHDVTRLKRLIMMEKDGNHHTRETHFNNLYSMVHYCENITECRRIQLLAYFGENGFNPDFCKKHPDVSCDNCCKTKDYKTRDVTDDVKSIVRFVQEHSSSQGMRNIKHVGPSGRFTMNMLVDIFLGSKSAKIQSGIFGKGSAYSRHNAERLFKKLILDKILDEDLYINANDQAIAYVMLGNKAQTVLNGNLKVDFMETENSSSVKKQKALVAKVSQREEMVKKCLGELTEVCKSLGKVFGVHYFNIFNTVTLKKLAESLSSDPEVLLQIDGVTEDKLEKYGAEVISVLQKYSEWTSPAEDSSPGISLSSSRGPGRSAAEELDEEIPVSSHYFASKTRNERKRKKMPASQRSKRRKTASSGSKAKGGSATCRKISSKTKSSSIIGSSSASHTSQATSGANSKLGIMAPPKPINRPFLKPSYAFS
RECQ1 inh-1 – qHTS Assay for Inhibitors of RecQ-Like Dna Helicase 1 (RECQ1); Potency, µM (doses to about 57.3 µM), without a hit: at the top dose activity, negative = inhibition, usual class: inhibitors; ATP-dependent DNA helicase Q1 (Homo sapiens), P46063; 240,000 compounds, 0.54% hits; RECQ1 DNA unwinding, red fluorescence kinetic read;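 note: potency is the fitted concentration of half-maximal effect; plate controls were vehicle for no effect and no enzyme for full effect; nearly all actives have a fitted effect of over 30% in size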
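RECQ1T1 50 nM; forked duplex (20 bp + 30-nt ss tails) 200 nM, ATP 2 mM final; pH 8.0, 2 mM MgCl2, 2.5 ug/ml poly(dI-dC); 15 min compound preincubation; discontinuous kinetic read over 2 h at RT.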
GCN5L2 inh-1 – qHTS Assay for Inhibitors of GCN5L2; GCN5L2 HAT assay, ThioGlo1 CoA-SH fluorescence; Potency, µM (highest dose often 58.9 µM), for inactives: top-dose activity change, negative = inhibition, hits mostly inhibitors; 390,000 compounds, 0.21% hits; AID 504327, 2011; note: potency is the fitted concentration of half-maximal effect; % is set by controls: 0 for no effect and ±100 for the full control effect
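ThioGlo1-coupled HAT assay: 20nM GCN5L2, 70uM acetyl-CoA, 75uM H3(1-25) peptide, pH 7.5. Fluorescence read at 340/540nm at start and after 20 min at room temperature.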
ERG-DNA inh – qHTS for Small Molecule Inhibitors of the ERG Ets/DNA interaction | Transcriptional regulator ERG (Homo sapiens), P11308 | fluorescence polarization, His-ERG Ets domain / labelled DNA | Potency, µM (doses to about 76.9 µM), for the others: at the highest dose FP activity, negative = inhibition, hits mostly inhibitors | 370,000 compounds, 0.028% hits | AID 624246, 2012; active = well fitted inhibition curve with a large enough effect in the polarisation, with a control signal flat; inconclusive = small, poorly fitted or top-dose-only effect, or effect the other way, or a change in a side signal; inactive = no such curve, though single readings can be large or run the other way; the % refers to the polarisation;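 note: polarization taken with two DNA probes labelled with fluorescein and Texas red; potency is the fitted concentration of half-maximal effect; % of control where 0% means no effect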
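His-tagged ERG Ets domain (1 uM in the protein solution; 300mM KCl, 50mM Tris-HCl, 1mM EDTA, 1mM DTT, pH 7.5) received compound, then a probe mix of 5 nM fluorescein-DNA and 100nM Texas-615-DNA. Fluorescence polarization was read for both dyes.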
APEX1 inh – qHTS Assay for Inhibitors of the Human Apurinic/apyrimidinic Endonuclease 1 (APE1). Potency, µM (series often up to 65.8 µM), inactives show at the highest dose activity change, negative = inhibition, hits mostly inhibitors. 350,000 compounds, 0.35% hits. DNA repair nuclease/redox regulator APEX1 (Homo sapiens), P27695. recombinant APE1, TAMRA/BHQ-2 abasic DNA cleavage fluorescence. AID 2517, 2012;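 note: potency is the fitted concentration of half-maximal effect; plate controls were vehicle for no effect and reference inhibitor for full effect; nearly all actives have a fitted effect of over 55% in size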
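APE1 at 0.75 nM preincubated 15 min at room temperature with compound. Reaction then started with 50 nM double-stranded THF-abasic substrate labelled with TAMRA/BHQ-2, and 525/598 nm fluorescence read kinetically. Activity taken as third-minus-first read difference, normalized to DMSO and NSC13755 controls.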
RECQ1 inh conf – Confirmation qHTS Assay for Inhibitors of RecQ-Like Dna Helicase 1 (RECQ1). RECQ1 helicase DNA unwinding, fluorescence. shares compounds with RECQ1 inh-1. AID 2708, 2010. 610 compounds, 28% hits. Potency, µM (titrated, usually from 229 µM), for inactives: top-dose activity change, negative = inhibition, most hits filed as inhibitors; note: potency is the fitted concentration of half-maximal effect; % is set by controls: 0 for no effect and ±100 for the full control effect; nearly all actives have a fitted effect of over 45% in size
RECQ1 ADP FP – Counterscreen for RECQ1 Inhibitors: ADP Fluorescence Polarization Displacement Assay; shares compounds with RECQ1 inh-1; ADP fluorescence polarization displacement counterscreen; Potency, µM (highest dose often 228 µM), for inactives: at the top dose activity change, negative = inhibition, actives largely listed as inhibitors; 530 compounds, 27% hits; AID 2711, 2010; note: potency is the fitted concentration of half-maximal effect; % is set by controls: 0 for no effect and ±100 for the full control effect; nearly all actives have a fitted effect of over 45% in size
RECQ1 inh-2 – Confirmation qHTS Assay for Inhibitors of RecQ-Like Dna Helicase 1 (RECQ1) - Round 2 Cherry Picks. shares compounds with RECQ1 inh-1. recombinant RECQ1 DNA unwinding, red fluorescence. Potency, µM (top dose mostly 119 µM), inactives show at the highest dose activity, negative = inhibition, actives largely listed as inhibitors. 1,100 compounds, 15% hits. AID 504841, 2011; note: potency is the fitted concentration of half-maximal effect; % is set by controls: 0 for no effect and ±100 for the full control effect; nearly all actives have a fitted effect of over 50% in size
GCN5L2 inh-2 – qHTS Assay for Inhibitors of GCN5L2: Hit confirmation; shares compounds with GCN5L2 inh-1; GCN5L2 HAT, ThioGlo1 CoA fluorescence, 20 min; Potency, µM, actives largely listed as inhibitors; 140 compounds, 70% hits
WRN helicase inh-2 – qHTS for Inhibitors of WRN Helicase: Confirmatory Assay for Cherry-picked Compounds; WRN helicase DNA unwinding, fluorescence kinetic; AID 720497, 2013; 610 compounds, 63% hits; Potency, µM (doses to about 57.1 µM), without a hit: at the top dose activity, negative = inhibition, hits mostly inhibitors; shares compounds with WRN helicase inh-1; note: potency is the fitted concentration of half-maximal effect; nearly all actives have a fitted effect of over 65% in size
TO displacement – qHTS for Inhibitors of WRN Helicase: Thiazole Orange DNA Binding Counterscreen; Potency, µM (doses to about 57.1 µM), inactives show at the highest dose activity change, negative = inhibition, actives largely listed as inhibitors; 610 compounds, 10% hits; shares compounds with WRN helicase inh-1; thiazole orange DNA binding displacement, fluorescence;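 note: drop in dye fluorescence marks compound binding to DNA; potency is the fitted concentration of half-maximal effect; % is set by controls: 0 for no effect and ±100 for the full control effect; nearly all actives have a fitted effect of over 60% in size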
BLM helicase inh-2 – qHTS for Inhibitors of WRN Helicase: BLM Helicase Counterscreen for WRN Inhibitors; Potency, µM (doses to about 57.1 µM), for inactives: top-dose activity change, negative = inhibition, most hits filed as inhibitors; 610 compounds, 60% hits; AID 720503, 2013; shares compounds with WRN helicase inh-1; Recombinant BLM helicase DNA unwinding, red fluorescence; note: potency is the fitted concentration of half-maximal effect; nearly all actives have a fitted effect of over 60% in size
* hit, by the source's call; i = inactive; u = inconclusive; x = no result given; [ ] = dose if it differs, or a comment. A selection: hits, their analogues and other compounds. The true share with any hit is near 0.88%. Unless noted, calls come from the whole dose curve; as a rule, active = well fitted curve in the direction sought with a large enough effect; inconclusive = small, poorly fitted or top-dose-only effect, or another doubt; inactive = no such curve, though single readings can be large; an effect the other way counts as inactive or inconclusive.

SMILES | WRN helicase inh-1 | BLM helicase inh-1 | RECQ1 inh-1 | GCN5L2 inh-1 | ERG-DNA inh | APEX1 inh | RECQ1 inh-2 | WRN helicase inh-2 | TO displacement | BLM helicase inh-2 | others
Cc1ccc(NC(=O)Cn2c(=O)n(CCc3ccccc3)c(=O)c3c4c(sc32)CCCC4)cc1C | x | -3% | x | -4% | -2% | x | x | x | x | x
CC(C)(C)Nc1nc(C#N)nc(Nc2ccccc2)n1 | x | -11% | -1% | x | x | -1% | x | x | x | x
CC(C)CCC[C@](C)(O)c1ccc(C(=O)O)cc1O | 3% | x | x | x | x | x | x | x | x | x
C=CCc1c(C)[nH]c2c(OC)cccc2c1=S | -5% | -5% | i | -11% | -5% | 6% | x | x | x | x
COc1ccc(Cc2nc(C(=O)Nc3ccc(Cl)cc3)cs2)cc1 | -10% | -7% | -10% | -6% | -1% | -2% | x | x | x | x
Cc1ccc(C)n1-c1sc2c(c1C(=O)O)CCCC2 | u | -18% | 13µM* | u | 9% | u | 8.9µM* | 14µM* | 0% | 15µM* | RECQ1 inh conf=56µM*;RECQ1 ADP FP=u
CC(=O)NCCNc1nc(-c2c(C)noc2C)nc2ccccc12 | x | 4% | -4% | -6% | x | -4% | x | x | x | x
O=C(Nc1cc2c(oc1=O)CCCC2=O)c1ccc(Cl)cc1 | 13µM* | u | 14µM* | -3% | 0% | u | x | 19µM* | 0% | 7.6µM* | RECQ1 inh conf=14µM*;RECQ1 ADP FP=u
COc1ccc(C(=O)Nc2nc(-c3ccc([N+](=O)[O-])cc3)c(-c3ccc(OC)cc3)s2)cc1 | u | -7% | u | 0% | 5% | -5% | -26% | -11% | 5% | -11%
CCSc1nnc(NC(=O)CSc2sc3c(O)cc(=O)[nH]c3c2C#N)s1 | 18µM* | -22% | x | u | 16% | 6%[12.4 µM] | x | 19µM* | u | u
CCOc1cc(/C=C2\C(=O)ON=C2C)ccc1OCc1ccccc1 | u | -4% | -2% | -3% | 12% | u | x | u | 0% | -12%
CN(CCO)c1nc(N)c(C#N)c(CC#N)c1C#N | -21% | -9% | -11% | 3% | 3% | 0% | x | x | x | x
COc1ccccc1NC(=O)C1=C(C)Nc2c(C(=O)Nc3cccc(C)c3)cnn2C1c1ccccc1Cl (centres undefined) | x | -8% | x | -7% | 5% | x | x | x | x | x
CCc1nn(CC(=O)Nc2ccc(NC(C)=O)cc2)c(=O)c2cc3sccc3n12 | x | -2% | x | -7% | 1% | x | x | x | x | x
COc1ccc(-n2c(O)c(/C=N/NS(=O)(=O)c3ccc(C)cc3)c3ccccc3c2=O)cc1OC | 40µM* | -4% | 10µM* | -6% | 121% | 3% | u | -23% | 175% | u
N#C/C(=C\c1ccc(-c2ccc(C(=O)O)cc2)o1)c1nc2ccccc2[nH]1 | u | -13% | u | -6% | 2% | u | u | 19µM* | 179% | 24µM*
Cc1ccc(-c2nn3cnnc3s2)cc1NC(=O)c1ccc(-c2cccc(Cl)c2)o1 | x | x | x | x | x | x | x | u | 163% | u
O=C1ON=C(c2ccc(Cl)cc2)/C1=C/c1ccc(O)cc1 | 9.5µM* | -4% | -4% | u | 21% | -7% | x | 22µM* | -3% | u | GCN5L2 inh-2=26*
Cc1nn(-c2ccccc2)c2nc(-c3ccco3)cc(C(=O)O)c12 | u | 25% | 28µM* | -20% | 8% | u | -23% | u | -25% | -15%
COc1ccc(-n2nnnc2SCC(=O)c2ccc(O)c(O)c2)cc1 | 16µM* | 1% | 13µM* | -20% | -3% | u | 7.1µM* | 6.8µM* | u | 11µM*
Cc1noc(C)c1C(=O)N1CCC[C@@]2(CCN(c3cccc(-c4ccccc4)c3)C2)C1 | x | -6% | i | -6% | x | -1% | x | x | x | x
O=C(NN1C(=O)/C(=C/C=C/c2ccco2)SC1=S)c1ccccc1O | 10µM* | u | 2.5µM* | u | 83% | 2µM* | x | 3µM* | u | 8.6µM* | RECQ1 inh conf=13µM*;RECQ1 ADP FP=14µM*
CN1/C(=C\C=C2/SC(=S)N(CC(=O)O)C2=O)C(C)(C)c2ccccc21 | 50µM* | 14µM* | 25µM* | -23% | u | 25µM* | x | 22µM* | i | 22µM* | RECQ1 inh conf=40µM*;RECQ1 ADP FP=3.2µM*
